High-throughput results (PubChem BioAssay)
In the library only some 2.6% were active in any assay of this set; here they are far more common.
Myeloid diff 2 = myeloid differentiation induction; ER-HoxA9 myeloid progenitors, lysozyme-GFP differentiation, flow cytometry; calls only at 10 µM; hit rate 1% among 360,000; AID 624256;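 active = normalized GFP-positive differentiation at or above the plate's own cutoff, the solvent-only control mean plus 3 SD; inconclusive = no clear call, values can overlap the other calls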;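 note: cells exposed to compound for four days before flow analysis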
IDE cell activ = boosts human insulin-degrading enzyme activity in HEK cells; activation, % at 5.96 µM; FAbeta-B cleavage, fluorescence polarization; 0% vehicle, 100% cell-free pure enzyme wells; P14735; AID 493087; hit rate 0.073% among 340,000;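 active = activation above the mean of all tested compounds plus 3 SD, set per screening campaign, cut at about 17% in these data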
Target sequence (P14735 whole entry, looked up): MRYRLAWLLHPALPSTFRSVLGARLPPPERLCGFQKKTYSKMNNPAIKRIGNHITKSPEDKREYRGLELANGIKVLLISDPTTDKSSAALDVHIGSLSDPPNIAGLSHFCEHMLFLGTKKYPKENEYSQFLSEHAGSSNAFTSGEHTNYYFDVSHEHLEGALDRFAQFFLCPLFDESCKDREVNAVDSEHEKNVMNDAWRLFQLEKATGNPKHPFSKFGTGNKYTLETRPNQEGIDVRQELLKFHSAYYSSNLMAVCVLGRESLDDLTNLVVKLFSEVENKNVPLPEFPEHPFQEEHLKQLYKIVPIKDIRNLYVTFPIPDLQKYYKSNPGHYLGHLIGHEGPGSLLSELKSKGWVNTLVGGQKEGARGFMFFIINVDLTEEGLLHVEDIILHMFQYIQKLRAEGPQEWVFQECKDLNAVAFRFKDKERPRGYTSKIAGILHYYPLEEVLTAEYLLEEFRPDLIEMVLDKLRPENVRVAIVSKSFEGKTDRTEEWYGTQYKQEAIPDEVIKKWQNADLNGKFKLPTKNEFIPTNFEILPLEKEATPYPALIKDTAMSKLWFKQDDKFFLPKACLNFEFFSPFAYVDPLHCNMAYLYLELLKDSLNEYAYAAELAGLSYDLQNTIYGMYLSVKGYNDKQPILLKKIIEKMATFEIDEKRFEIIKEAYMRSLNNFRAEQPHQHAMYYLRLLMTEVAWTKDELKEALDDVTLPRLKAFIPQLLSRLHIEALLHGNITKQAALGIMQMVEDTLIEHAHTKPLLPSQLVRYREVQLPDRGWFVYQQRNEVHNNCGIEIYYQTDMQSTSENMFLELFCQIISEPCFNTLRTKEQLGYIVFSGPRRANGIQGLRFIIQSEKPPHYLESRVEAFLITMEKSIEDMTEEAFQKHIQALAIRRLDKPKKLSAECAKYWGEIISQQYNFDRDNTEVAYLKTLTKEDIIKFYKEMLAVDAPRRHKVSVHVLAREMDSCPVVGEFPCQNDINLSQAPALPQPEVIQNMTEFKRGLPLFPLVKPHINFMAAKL
CRFBP-R2 block = CRF-BP/CRF-R2 complex antagonism | HEK293 CRF-R2/CRF-BP, CRF-induced calcium fluorescence | inhibition, % at 11.8 µM | hit rate 0.59% among 350,000;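 active = inhibition of the ligand-induced calcium signal above about 50% at the single tested concentration, limit read from the data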
TPT1 inhibitor = C. albicans TPT1 enzyme inhibition | AID 1962 | inhibition, % at 5 µM | hit rate 0.81% among 300,000 | recombinant caTPT1, FP RNA substrate dephosphorylation;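 active = inhibition above the mean of all tested compounds plus 3 SD, set per screening campaign, cut at about 24% in these data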
CRFBP-R2 agonist = agonists of human CRF-binding protein/CRF-R2 receptor complex; HEK293 CRF-R2/CRF-BP, calcium dye fluorescence (FLIPR); percent of saturating CRF peptide response; activation, % at 13.2 µM; hit rate 0.46% among 350,000;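 active = activation of at least 50%, plus an integration ratio under a set limit after plate pattern correction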
IDE cell inh = inhibitors of human insulin-degrading enzyme in cells; P14735; HEK cells, FAbetaB cleavage, fluorescence polarization; inhibition, % at 5.59 µM; hit rate 0.41% among 320,000; AID 434962;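 active = percent inhibition above the average of all tested compounds plus 3 SD, set per screening campaign, cut at about 16% in these data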;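 note: IDE supplied by intact live HEK cells; FP after avidin binding of uncleaved biotin substrate so inhibition keeps polarization high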
caTPT1 confirm = TPT1 (C. albicans) inhibition, confirmation | hit rate 74% among 2,400 | shares compounds with TPT1 inhibitor | recombinant caTPT1, fluorescence polarization, RNase T1 coupled | inhibition, % at 5 µM;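 active = inhibition above the primary screen limit, the mean inhibition of all tested compounds plus 3 SD, cut at about 25% in these data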
RNase T1 counter = counter-screen for TPT1 inhibitors: inhibitors of Aspergillus oryzae RNase T1; hit rate 83% among 2,400; shares compounds with TPT1 inhibitor; RNase T1 cleavage, fluorescence polarization, 1536-well; inhibition, % at 5 µM;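 active = inhibition above the solvent-only control well mean plus 3 SD, limit set per screening run, cut at about 23% in these data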;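 note: inhibitors block cleavage so intact labeled substrate keeps polarization high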
Of the large screens only hits and unclear results are named; the others gave an inactive call (follow-up assays come after a bar, where shown); ! = a repeat was not active.

Cc1ccccc1C#N	none (no result: TPT1 inhibitor)
COc1cc(/C=c2\sc3n(c2=O)C(c2ccccc2)C(c2ccccc2)=NN=3)ccc1O (stereo not given)	Myeloid diff 2 active, TPT1 inhibitor 35 | caTPT1 confirm 50 | RNase T1 counter 56
Cc1ccccc1C(=O)/C(C#N)=N/Nc1c(C)n(C)n(-c2ccccc2)c1=O	none
CCSC1=N/C(=C/c2ccsc2)C(=O)N1c1ccccc1	none
O=[N+]([O-])c1ccc(C[n+]2cccc3ccccc32)cc1	TPT1 inhibitor 56 | caTPT1 confirm 27 | RNase T1 counter 36
CCOC(=O)c1sc(NCc2ccco2)c(-c2nc3ccccc3s2)c1N	TPT1 inhibitor 26 | caTPT1 confirm 28 | RNase T1 counter 39
O=C(O)CC12CC3CC(C1)CC(n1ncc(NCc4ccco4)c(Cl)c1=O)(C3)C2	none
CCc1cc(C(=O)N(CCCOC)c2c(N)n(Cc3ccccc3)c(=O)[nH]c2=O)sc1C	none
Cn1c(CO)cnc1S(=O)(=O)Cc1ccc([N+](=O)[O-])cc1	none
N#C/C(=C/c1ccc(N2CCOCC2)o1)c1ccc(Cl)cc1	TPT1 inhibitor 163 | caTPT1 confirm 165 | RNase T1 counter 155
O=C(Cn1ncc2c(=O)oc3ccccc3c21)N1CCN(C(=O)c2ccco2)CC1	none
Cc1ccsc1C1CC(=O)OC2=C1C(=O)CC(C)(C)C2 (stereo not given)	TPT1 inhibitor 109 (no result: Myeloid diff 2, IDE cell activ, CRFBP-R2 block, CRFBP-R2 agonist) | caTPT1 confirm inactive | RNase T1 counter inactive
S=C1SC2(CCCCCC2)NC2=C1CCCCC2	none (no result: IDE cell activ, TPT1 inhibitor, IDE cell inh)
C=CC(C)N1C(=O)S/C(=C\c2ccc(N3CCOCC3)cc2C)C1=O (stereo not given)	TPT1 inhibitor 32 | caTPT1 confirm 57 | RNase T1 counter 64
Cc1ccc(C2=NN(C(=O)CSc3nc4ncc(Cl)cc4[nH]3)C(c3ccco3)C2)cc1 (stereo not given)	none
COc1ccc(-n2nnnc2SCC(=O)c2cc3ccccc3o2)cc1	TPT1 inhibitor 32 | caTPT1 confirm 26 | RNase T1 counter 35
Cc1ccc(NC(=S)N2CCCC(O)C2)cc1 (stereo not given)	none
N=C1/C(=C/c2coc3ccccc3c2=O)C(=O)N=C2SC(c3ccco3)=NN12	TPT1 inhibitor 59, CRFBP-R2 agonist 168 (no result: IDE cell activ) | caTPT1 confirm 88 | RNase T1 counter 97
Cc1cc(C(=O)NC2CCCN(Cc3ccc(Cl)cc3)C2)c(C)o1 (stereo not given)	none
CCOC(=O)[C@H]1[C@H]2COc3ccccc3[C@@H]2N2C(=O)c3cc(F)c(F)cc3NC(=O)[C@@]12C	none
COc1cc(C2C(C#N)=C(N)N(c3ccc(F)cc3)C3=C2S(=O)(=O)CC3)ccc1O (stereo not given)	Myeloid diff 2 active, TPT1 inhibitor 32 | caTPT1 confirm inactive | RNase T1 counter 26
O=[N+]([O-])C(/C=C(\Cl)[N+](=O)[O-])=C1N(Cc2ccc(Cl)nc2)CCN1Cc1ccc(Cl)nc1	TPT1 inhibitor 40 | caTPT1 confirm 51 | RNase T1 counter 70
Cc1c(C(=O)NCc2cccnc2)oc2ccc(S(=O)(=O)N3CCCCCC3)cc12	none
COc1ccccc1N=Nc1nc(-c2ccccc2)c(-c2ccccc2)[nH]1	TPT1 inhibitor 25 | caTPT1 confirm 33 | RNase T1 counter 42
CC[C@H](C)/C=C(C)/C=C/C1=CC2=CC(=O)[C@]3(C)OC(=O)[C@@H](C(C)=O)[C@@H]3C2=CO1	TPT1 inhibitor 27 | caTPT1 confirm 29 | RNase T1 counter 40
N=C1/C(=C\c2coc3ccc(O)cc3c2=O)C(=O)N=C2SC=CN12	TPT1 inhibitor 65, CRFBP-R2 agonist 152 | caTPT1 confirm 67 | RNase T1 counter 76
CC1CCCC(C)N1C(=O)COC(=O)c1cncc(Br)c1 (stereo not given)	none (no result: TPT1 inhibitor)
CCOc1ccc(/C=C2/SC(=S)N(C(C(=O)O)c3ccccc3)C2=O)cc1OCC (stereo not given)	none (no result: Myeloid diff 2, TPT1 inhibitor, IDE cell inh)
COc1ccccc1CN(Cc1nc2ccccc2c(=O)[nH]1)C(=O)Nc1ccccc1C	none
C=CCc1cccc2cc(C(=O)Nc3ccc(F)cc3)c(=O)oc12	none
COC(=O)Cn1c(CN2CCN(c3ccc(F)cc3)CC2)nc2c1c(=O)n(C)c(=O)n2C	TPT1 inhibitor 90 | caTPT1 confirm inactive | RNase T1 counter inactive
O=C(CCc1ccccc1)Nc1ccccc1	none
COc1ccc(N=Nc2nc(-c3ccccc3)c(-c3ccccc3)[nH]2)cc1	TPT1 inhibitor 31 | caTPT1 confirm 43 | RNase T1 counter 56
O=C(Cn1c(Cc2ccccc2)nc2ccccc21)NCc1ccc2c(c1)OCO2	TPT1 inhibitor 61 | caTPT1 confirm inactive | RNase T1 counter inactive
COc1ccc(CN2CCN(C(=O)CCC(=O)Nc3nnc(C(F)(F)F)s3)CC2)cc1F	none
O=C(Nc1ccccc1N1CCCC1)c1cc2ccccc2o1	none
Cc1ccc(N=C2NC(=O)/C(=C/c3cccs3)S2)cc1C	TPT1 inhibitor 30 | caTPT1 confirm 46 | RNase T1 counter 59
Cc1cccc(C)c1NC(=O)CNC(=O)C1CCCN(C(=O)c2ccc(Cl)cc2)C1 (stereo not given)	none (no result: TPT1 inhibitor)
CCOC(=O)c1nn(-c2ccc(Cl)cc2Cl)c(=N)c(C#N)c1C	TPT1 inhibitor 95 (no result: Myeloid diff 2, IDE cell activ, CRFBP-R2 block, CRFBP-R2 agonist) | caTPT1 confirm 81 | RNase T1 counter 87
CC(C)(C)CC(=O)Nc1nn[nH]n1	TPT1 inhibitor 27 | caTPT1 confirm inactive | RNase T1 counter inactive
Cc1cc(C)n2c(SCC(=O)Nc3cccc(S(N)(=O)=O)c3)nnc2n1	none (no result: TPT1 inhibitor)
Cc1occc1C(=O)/C(C#N)=C/c1ccc(O)c(Br)c1	TPT1 inhibitor 113 | caTPT1 confirm 169 | RNase T1 counter 161
CCOC(=O)Cc1csc(NC(=O)C(NC(=O)C2CCC(C)CC2)C(C)C)n1 (stereo not given)	none
CC(=O)Nc1ccc(Sc2ncccc2C(=O)Nc2cc(Cl)cc(Cl)c2)cn1	Myeloid diff 2 inconclusive
Cc1c(N=C/C=C2/N(C)c3ccccc3C2(C)C)c(=O)n(-c2ccccc2)n1C	Myeloid diff 2 active!, TPT1 inhibitor 42 | caTPT1 confirm 37 | RNase T1 counter 48
CCOC(=O)c1cc(NC(=O)c2ccccc2)c(=O)n2c1oc1ccccc12	none
O=C(CSc1nc2ccccc2s1)c1cc2ccccc2o1	TPT1 inhibitor 56 | caTPT1 confirm inactive | RNase T1 counter 25
CCN(CC(=O)NCc1ccc(F)cc1)C(=O)c1oc2ccccc2c1C	none
O=C1NC(=S)SC1=C1CCCC1	TPT1 inhibitor 28 | caTPT1 confirm inactive | RNase T1 counter 25
O=C1NC(=S)N/C1=C\c1ccc(N2CCOCC2)cc1	TPT1 inhibitor 26 | caTPT1 confirm 26 | RNase T1 counter 33
